Assay results: article PMC4336329 (PLoS ONE, 2015)
Out of some 310,000 compounds screened, about 14,000 (4.5%) showed an effect of 50% or more. Effects have a minus sign here. The entries come from a sample that favours strong results as a whole.

Target: human ether-à-go-go-related gene (hERG) potassium channel (human, UniProt Q12809)
Experiment: primary screen, population patch clamp on CHO cells stably expressing hERG; higher = less effect of the substance
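Also: peak tail current of the secondary pulse compared with the same well before compound.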

Sequence of human ether-à-go-go-related gene (hERG) potassium channel (Q12809 whole entry, looked up): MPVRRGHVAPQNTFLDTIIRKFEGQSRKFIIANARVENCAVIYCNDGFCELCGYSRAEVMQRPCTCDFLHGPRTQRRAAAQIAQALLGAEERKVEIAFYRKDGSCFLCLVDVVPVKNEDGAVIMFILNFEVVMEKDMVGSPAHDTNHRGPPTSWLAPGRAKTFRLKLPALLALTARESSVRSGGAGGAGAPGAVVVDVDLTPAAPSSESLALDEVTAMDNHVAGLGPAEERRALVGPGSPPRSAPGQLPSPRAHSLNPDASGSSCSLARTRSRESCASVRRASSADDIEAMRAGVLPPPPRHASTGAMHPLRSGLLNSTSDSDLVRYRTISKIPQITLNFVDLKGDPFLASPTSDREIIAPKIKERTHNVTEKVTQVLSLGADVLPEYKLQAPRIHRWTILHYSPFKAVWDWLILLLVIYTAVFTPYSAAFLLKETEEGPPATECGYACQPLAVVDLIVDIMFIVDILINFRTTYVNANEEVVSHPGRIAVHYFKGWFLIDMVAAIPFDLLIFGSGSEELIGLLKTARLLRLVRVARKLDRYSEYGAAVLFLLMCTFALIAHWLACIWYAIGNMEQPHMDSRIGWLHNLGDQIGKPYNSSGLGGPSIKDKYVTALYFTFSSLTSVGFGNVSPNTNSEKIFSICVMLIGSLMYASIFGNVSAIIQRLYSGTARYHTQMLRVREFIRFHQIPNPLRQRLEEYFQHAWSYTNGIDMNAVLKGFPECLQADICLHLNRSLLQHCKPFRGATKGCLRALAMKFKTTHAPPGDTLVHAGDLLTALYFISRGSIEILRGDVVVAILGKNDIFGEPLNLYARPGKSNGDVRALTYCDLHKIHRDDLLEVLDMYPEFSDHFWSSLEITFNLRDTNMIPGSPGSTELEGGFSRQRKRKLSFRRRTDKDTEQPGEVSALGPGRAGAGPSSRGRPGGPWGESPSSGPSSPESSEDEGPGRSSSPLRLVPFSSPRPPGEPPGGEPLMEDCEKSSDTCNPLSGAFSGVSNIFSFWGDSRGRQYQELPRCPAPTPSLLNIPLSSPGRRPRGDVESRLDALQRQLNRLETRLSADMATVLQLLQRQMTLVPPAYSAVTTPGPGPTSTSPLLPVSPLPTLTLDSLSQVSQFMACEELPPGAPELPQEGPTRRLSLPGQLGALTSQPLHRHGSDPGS

Row | Structure (SMILES) | hERG current change (%, negative = inhibition) at 10uM
1 | COc1ccc(C(=O)NCC(=O)NCC(=O)OCC(=O)c2ccc(C)cc2)cc1 | 4.23%
2 | NC(=O)C1CCN(C2=C(NS(=O)(=O)c3ccc(Cl)cc3)C(=O)c3ccccc3C2=O)CC1 | -38.3%
3 | COc1ccccc1NC(=O)NCCCN1CCN(c2cccc(Cl)c2)CC1 | -73.7%
4 | Cn1c(-c2ccccc2)cc2ccccc21 | 9.39%
5 | CN1C(N)=NC(=O)/C1=C\c1ccc(Br)cc1 | 8.35%
6 | CCCN(Cc1nnc(-c2cccs2)o1)C(=O)c1cccc(S(=O)(=O)N2CCOCC2)c1 | -25.3%
7 | Cc1c(C(=O)OCC(=O)N(C)CC(=O)Nc2ccc(F)cc2)oc2ccccc12 | 14.3%
8 | CCN1CCN(c2ccc(S(=O)(=O)N3CCCCC3)cc2NC(=O)c2ccc([N+](=O)[O-])s2)CC1 | -80.6%
9 | COc1ccc(OC)c(C(O)c2coc3ccc(O)c(CN(C)C)c23)c1 (centres unmarked) | -17%
10 | O=C(Nc1cc(Cl)ccc1-n1cncn1)c1ccc([N+](=O)[O-])s1 | -27.9%
11 | Cc1oc(-c2cccc(Cl)c2)nc1CN1CCC(C(=O)N2CCN(c3ccccn3)CC2)CC1 | -68.5%
12 | O=C(CCN1CCN(c2ccccc2)CC1)NNC(=O)Cc1ccccc1Cl | 5.76%
13 | COc1ccccc1NC(=O)Nc1cnccn1 | -1.51%
14 | COC(=O)c1ccc(OCCOc2ccc(C(=O)OC)cc2)cc1 | -14.3%
15 | O=C(NCc1nc2ccccc2[nH]1)c1ccc([N+](=O)[O-])cc1 | -38.5%
16 | Cc1nc(Cc2nnc(SCC(=O)N3CCN(c4ccc(F)cc4)CC3)o2)cs1 | -50.9%
17 | CCCCn1c(O)c(C=NC2CCCCC2N)c(=O)[nH]c1=O (centres unmarked) | 5.96%
18 | CCOC(=O)c1c(C)[nH]c(C(=O)CN2C(=O)NC3(CCCC3)C2=O)c1C | -1.87%
19 | Cc1nnc2ccc(-c3cccc(NS(=O)(=O)c4cc(F)ccc4F)c3)nn12 | -0.0273%
20 | Cc1ccc(/C(O)=C/C(=O)C(=O)NNC(=O)C(O)(c2ccccc2)c2ccccc2)cc1 | 14.5%
21 | CN1CCN(CCCNC(=O)C2CCN(c3nnc(-n4cccc4)s3)CC2)CC1 | 20.2%
22 | O=[N+]([O-])c1ccccc1S(=O)(=O)Oc1ccc(/C=N/n2cnnc2)cc1 | -40.6%
23 | COc1ccc(CCNC2CCCCCC2)cc1 | -4.62%
24 | Nc1nc(CSCc2ccccc2)nc(N2CCOCC2)n1 | -10.2%

Row | Structure (SMILES) | hERG current change (%, negative = inhibition) at 10uM
25 | CC(C)(O)C#Cc1ccc(CN2CCN(Cc3ccccc3)C(CCO)C2)cc1 (centres unmarked) | 12%
26 | CCN1CCN(CCCN(Cc2ccco2)C(=S)Nc2ccccc2Cl)CC1 | -53.5%
27 | Cc1nnc2ccc(N3CCN(c4cccc(C(F)(F)F)c4)CC3)nn12 | -61.8%
28 | O=C(c1ccc2nccnc2c1)N1CCCC(N2CCN(c3ccc(F)cc3)CC2)C1 (centres unmarked) | -9.66%
29 | COc1cc2c(C(=O)N3CCN(C)CC3)c(CSc3ccccc3)n(C)c2cc1Br | -74%
30 | CCS(=O)(=O)N1Cc2ccccc2CC1C(=O)Nc1cccc(C)c1 (centres unmarked) | -4.95%
31 | CN(Cc1cccnc1)Cc1cn(Cc2ccccc2)nc1-c1ccc2c(c1)OCO2 | -11.7%
32 | O=C(NCc1ccccn1)C(=O)NCC1OCCN1S(=O)(=O)c1ccc(F)cc1 (centres unmarked) | 11.7%
33 | CCN(C(=O)COC(=O)c1c(C)nsc1NC)c1ccccc1 | -11.9%
34 | CCCCOc1ccc(Nc2cc(Cl)ccc2C(=O)O)cn1 | 23.5%
35 | O=C1/C(=C\c2ccsc2)NC(=S)N1c1ccccc1 | 15.4%
36 | Cc1ccc2nc(NC(=O)Cn3nc(C)c([N+](=O)[O-])c3C)sc2c1 | -23.5%
37 | COCCCNCC1C(Oc2ccc(Cl)cc2)C(=O)N1c1ccccc1C (centres unmarked) | -8.54%
38 | CC[n+]1c(/C=C/C=C/c2ccc(N(C)C)cc2)sc2ccccc21.[O-][Cl+3]([O-])([O-])[O-] | -73.4%
39 | COCCn1c(SCC(=O)Nc2ccc(S(N)(=O)=O)cc2)nc2ccccc21 | -32.1%
40 | Cc1ccc(C(=O)Nc2ccccn2)cc1S(=O)(=O)N1CCOCC1 | -5.72%
41 | COc1cccc(NC(=O)c2ccc(S(=O)(=O)NCc3cccnc3)cc2)c1 | -0.62%
42 | CCN(CC(=O)Nc1ccccc1C(F)(F)F)C(=O)/C=C/c1ccc(Cl)c([N+](=O)[O-])c1 | 10.1%
43 | COc1ccc(C2C(C(=O)N3CCC4(CC3)OCCO4)CC(=O)N2c2ccc(OC)cc2)cc1 (centres unmarked) | -6.88%
44 | Cc1cccc(Nc2nc(N)c([N+](=O)[O-])c(N3CCOCC3)n2)c1 | -37.1%
45 | Nc1ccc(C(=O)Nc2cccc(NC(=O)c3ccc(N)cc3)c2)cc1 | 17.7%
46 | C1CCCCCC2(CCCCC1)OCC(CN1CCOCC1)O2 (centres unmarked) | -20.5%
47 | CCCN(CC(=O)Nc1ccccc1C)C(=O)c1ccc(C(=O)c2ccccc2)cc1 | -25.9%
